According to the supplement of paper PMC11219838:

How the values were obtained:
[1] = tested on: Caenorhabditis elegans dauer (daf-2(e1370)); assay: proportion of mobile C. elegans dauer larvae relative to DMSO control (fraction of DMSO control); higher = more viable, less nematicidal, active = 0.63 or less; extreme values may be limits of the assay; conditions: 60 µM; 5 days; temperature: 20 °C
In short: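 Synchronized C. elegans larvae were kept for 48 h at 25 °C on MYOB plates seeded with E. coli OP50 to induce dauer formation, and roughly 20 dauers were transferred into each well of a 96-well plate containing liquid NGM. Compound was pinned in to a final concentration of 60 µM with 0.6% v/v DMSO, and the sealed plates were shaken at 200 rpm for 5 days at 20 °C. The fraction of mobile worms was scored under a dissection microscope against DMSO-only wells and averaged across two biological replicates.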

Ditylenchus dipsaci = assay: proportion of mobile D. dipsaci (mixed stage) relative to DMSO control (fraction of DMSO control); higher = more viable, less nematicidal, active = 0.86 or less; extreme values may be limits of the assay; conditions: 60 µM; 5 days; temperature: 20 °C
In short: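 Mobility values are relative to DMSO controls and are averages of two biological replicates. For each well of a 96-well plate, about 20 D. dipsaci worms, grown on pea plants in Gamborg B-5 agar and funnel-extracted into water, were dispensed in distilled water. Plates received pinned compound at 60 µM final with 0.6% v/v DMSO and were sealed and shaken at 200 rpm for 5 days at 20 °C before 2 µL 1 M NaOH was added and mobile worms were scored by microscope.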

COc1ccc(-c2noc(-c3cccc(F)c3)n2)cc1
proportion of mobile C. elegans dauer larvae [1]: 1 (inactive)
proportion of mobile D. dipsaci (Ditylenchus dipsaci): 1 (inactive)

Brc1ccccc1-c1nc(-c2ccncc2)no1
proportion of mobile C. elegans dauer larvae [1]: 0.274 (active)
proportion of mobile D. dipsaci (Ditylenchus dipsaci): 1 (inactive)

COc1ccc(NC(=O)c2ccccc2-c2nc(-c3ccccc3C)no2)cc1
proportion of mobile C. elegans dauer larvae [1]: 1 (inactive)
proportion of mobile D. dipsaci (Ditylenchus dipsaci): 1 (inactive)

CC(C)(C)c1ccc(-c2nnc(SCC(=O)c3ccc(F)cc3)o2)cc1
proportion of mobile C. elegans dauer larvae [1]: 1 (inactive)
proportion of mobile D. dipsaci (Ditylenchus dipsaci): 1 (inactive)

COc1ccccc1CC(=O)Nc1ccc(-c2noc(-c3ccccc3C)n2)cc1
proportion of mobile C. elegans dauer larvae [1]: 1 (inactive)
proportion of mobile D. dipsaci (Ditylenchus dipsaci): 1 (inactive)

O=C(Nc1ccc(-c2noc(COc3ccccc3)n2)cc1)c1ccc(F)cc1
proportion of mobile C. elegans dauer larvae [1]: 1 (inactive)
proportion of mobile D. dipsaci (Ditylenchus dipsaci): 1 (inactive)

Cc1ccccc1-c1nnc(SCc2ccccc2Cl)o1
proportion of mobile C. elegans dauer larvae [1]: 1 (inactive)
proportion of mobile D. dipsaci (Ditylenchus dipsaci): 1 (inactive)

Cc1c(C(=O)CSc2nnc(-c3ccccc3)o2)c2ccccc2n1C
proportion of mobile C. elegans dauer larvae [1]: 1 (inactive)
proportion of mobile D. dipsaci (Ditylenchus dipsaci): 1 (inactive)

Clc1ccc(-c2nc(-c3ccccc3Br)no2)cc1
proportion of mobile C. elegans dauer larvae [1]: 1 (inactive)
proportion of mobile D. dipsaci (Ditylenchus dipsaci): 1 (inactive)

COc1cccc(-c2noc(COc3ccc4ccccc4c3)n2)c1
proportion of mobile C. elegans dauer larvae [1]: 1 (inactive)
proportion of mobile D. dipsaci (Ditylenchus dipsaci): 1 (inactive)

CCC(=O)Nc1ccccc1-c1nc(-c2ccccn2)no1
proportion of mobile C. elegans dauer larvae [1]: 1 (inactive)
proportion of mobile D. dipsaci (Ditylenchus dipsaci): 1 (inactive)

c1ccc(-c2nc(C3CCCCC3)no2)cc1
proportion of mobile C. elegans dauer larvae [1]: 1 (inactive)
proportion of mobile D. dipsaci (Ditylenchus dipsaci): 1 (inactive)

Cc1ccc(-c2nc(-c3ccccc3)no2)cc1
proportion of mobile C. elegans dauer larvae [1]: 1 (inactive)
proportion of mobile D. dipsaci (Ditylenchus dipsaci): 1 (inactive)

Cc1ccc(-c2noc(CSc3nc4ccccc4[nH]3)n2)cc1
proportion of mobile C. elegans dauer larvae [1]: 1 (inactive)
proportion of mobile D. dipsaci (Ditylenchus dipsaci): 1 (inactive)

Cc1ccc(CSc2nnc(-c3ccco3)o2)c(C)c1
proportion of mobile C. elegans dauer larvae [1]: 1 (inactive)
proportion of mobile D. dipsaci (Ditylenchus dipsaci): 1 (inactive)
